According to PubChem BioAssay (EPA / NIEHS):
Values joined by “and” are separate entries in the source; they are usually repeats but may differ in a detail not shown here. Equal values may be shown once. Records with an inconclusive call do not appear. Active and inactive are the calls of the source. The calls were made as follows: active = hit-call score of the fitted dose curve at least 0.9, where 1 is the maximum; inconclusive = response in the unintended direction; inactive = score below 0.9.

Target: human CYP2C9, CYP2C9 (gene 1559) (UniProt P11712)
Test: NVS_ADME_hCYP2C9: NovaScreen (NVS) CYP450-related Enzyme Activity (ADME) Assay for human CYP2C9 (AID 2283108)
Procedure: NVS_ADME_hCYP2C9 is a biochemical, single-readout assay that uses extracted gene-proteins from SF9 in a cell-free assay. Measurements were taken 0.75 hour after chemical dosing in a 96-well plate.NVS_ADME_hCYP2C9 is one of one assay component(s) measured or calculated from the NVS_ADME_hCYP2C9 assay. It is designed to make measurements of enzyme activity, a form of enzyme reporter, as detected with fluorescence intensity signals by Fluorescence technology.Data from the assay component NVS_ADME_hCYP2C9 was analyzed into 1 assay endpoint. This assay endpoint, NVS_ADME_hCYP2C9, was analyzed in the positive analysis fitting direction relative to Acetonitrile as the negative control and baseline of activity. Using a type of enzyme reporter, loss-of-signal activity can be used to understand changes in the enzymatic activity as they relate to the gene CYP2C9. Furthermore, this assay endpoint can be referred to as a primary readout, because this assay has produced multiple assay endpoints where this one serves a enzymatic activity function. To generalize the intended target to other relatable targets, this assay endpoint is annotated to the cyp intended target family, where the subfamily is xenobiotic metabolism.
Binding assays used specific radioligands (tritiated, iodinated) with non-radioactive competitive displacement ligands in agonist or antagonist protocols (as indicated) and various reference compounds and inhibitors to titrate specific binding to receptors and transporters. Most enzyme assays (CYPs, kinases, phosphatases, proteases, HDACs) used recombinant protein and specific substrates (fluorescence mostly, some colorimetric and radioactive) and inhibitors, followed by a biochemical separation of substrate and product. All assays for the biochemical HTS were initially run in duplicate at a single concentration (10 uM for CYP450 assays and 25 uM for all others). […] Each assay was run with positive and negative controls, and concurrent controls on every plate. The follow-up (secondary) screen tested active chemical-pairs in concentration series, as well as a few additional assays not tested in the primary screen, some selected negative inactives, and several cases re-run in the concentration series for confirmatory purposes.

human CYP2C9, CYP2C9 (gene 1559), sequence (P11712 whole entry, looked up): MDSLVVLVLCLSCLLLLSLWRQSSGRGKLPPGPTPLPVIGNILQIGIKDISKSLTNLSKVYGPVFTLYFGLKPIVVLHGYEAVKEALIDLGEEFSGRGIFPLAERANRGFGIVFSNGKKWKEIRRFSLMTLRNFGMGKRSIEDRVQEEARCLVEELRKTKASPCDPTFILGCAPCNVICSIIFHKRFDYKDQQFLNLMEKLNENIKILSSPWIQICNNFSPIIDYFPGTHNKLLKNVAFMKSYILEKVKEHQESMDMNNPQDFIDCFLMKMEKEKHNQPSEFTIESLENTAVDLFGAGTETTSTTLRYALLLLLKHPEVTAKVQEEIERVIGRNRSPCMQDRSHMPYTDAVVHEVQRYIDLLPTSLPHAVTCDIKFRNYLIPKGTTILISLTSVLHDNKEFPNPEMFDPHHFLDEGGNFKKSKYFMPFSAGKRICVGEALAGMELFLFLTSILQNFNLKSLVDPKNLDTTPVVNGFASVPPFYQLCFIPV

SMILES	outcome	AC50
COP(=O)(OC)OC(Br)C(Cl)(Cl)Br (stereo not drawn)	inactive	–
CCOP(=S)(OCC)Oc1ccc([N+](=O)[O-])cc1	–	2.62 µM (active)
COc1cccc(C(=O)NN(C(=O)c2cc(C)cc(C)c2)C(C)(C)C)c1C	inactive	–
Cc1cc(C2CC2)nc(Nc2ccccc2)n1	–	7 µM (active)
CCC(=NOC/C=C/Cl)C1=C(O)CC(C2CCOCC2)CC1=O (stereo not drawn)	inactive	–
FC(F)C(F)(F)OCC(Cn1cncn1)c1ccc(Cl)cc1Cl (stereo not drawn)	–	2.91 µM (active)
C#CCC1=C(C)C(OC(=O)C2C(C=C(C)C)C2(C)C)CC1=O (stereo not drawn)	–	7.23 µM (active)
S=C1NCCN1	inactive	–
CC(C1CC1)C(O)(Cn1cncn1)c1ccc(Cl)cc1 (stereo not drawn)	–	54.7 nM (active) and 47.4 nM (active)
CCOC(=O)CC(SP(=O)(OC)OC)C(=O)OCC (stereo not drawn)	–	1.98 µM (active)
O=[N+]([O-])c1cc(C(F)(F)F)c(Cl)c([N+](=O)[O-])c1Nc1ncc(C(F)(F)F)cc1Cl	–	1.84 µM (active)
C[Si](Cn1cncn1)(c1ccc(F)cc1)c1ccc(F)cc1	–	1.04 µM (active)
CCOP(=S)(OCC)Oc1ccc2c(C)c(Cl)c(=O)oc2c1	–	0.798 µM (active)
CC(C)=CC1C(C(=O)OCN2C(=O)C3=C(CCCC3)C2=O)C1(C)C (stereo not drawn)	–	10 µM (active)
CCCSP(=O)(OCC)Oc1ccc(Br)cc1Cl (stereo not drawn)	–	7.09 µM (active)
CC1(C(=O)Nc2ccc(O)c(Cl)c2Cl)CCCCC1	–	2.58 µM (active)
CCOP(=S)(OCC)OC(Cl)C(Cl)(Cl)Cl (stereo not drawn)	–	10 µM (active)
CCCOCC(=Nc1ccc(Cl)cc1C(F)(F)F)n1ccnc1	–	4.36 µM (active)
